High-throughput results as filed in PubChem.
This is a sample that favours compounds with a hit; in the whole collection about 4.3% have one here.
NadD inh: blocks S. aureus nicotinate mononucleotide adenylyltransferase; purified NadD enzyme, colorimetric absorbance read-out; inhibition, % at 20 µM; actives 0.78% (n = 360,000); AID 602399; in the data active means inhibition above about 26%
FAS-TE inh: inhibitors of human fatty acid synthase thioesterase domain. P49327. recombinant FAS-TE, OMFH fluorogenic substrate, fluorescence endpoint. inhibition, % at 15 µM. actives 0.67% (n = 360,000). AID 602261;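 active means compounds whose normalised, plate-corrected inhibition of enzyme fluorescence in the single-dose primary screen is 50% or more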;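 further: 0% = DMSO with enzyme and 100% = substrate without enzyme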
rCAG RNA binder: r(CAG) repeat RNA binding; TO-PRO-1 dye displacement fluorescence; inhibition, % at 3 µM; actives 1.3% (n = 370,000); AID 651821;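 active means inhibition above the plate cutoff, the mean of all test compounds on that plate plus 3 SD, cut at about 35% in these data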;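 further: 0% = DMSO alone and 100% = 100 µM mitoxantrone as full dye displacement; higher means more dye released from RNA so lower well fluorescence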
NR3A LBD binder: modulates the human NR3A ligand-binding domain; AID 1259313; Tm shift relative to glycine control, % at 25 µM; actives 2.5% (n = 340,000); NR3A LBD differential scanning fluorimetry, Tm shift; 0% = protein alone, 100% = glycine-bound protein;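 active means melting temperature shift of at least 10% of the positive control shift, at one fixed dose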
rCAG binder conf: r(CAG) RNA repeat binding, confirmation; shares compounds with rCAG RNA binder; TO-PRO-1 dye displacement fluorescence; inhibition, % at 3 µM; actives 70% (n = 4,300);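 active means inhibition above a per-plate cutoff, the mean inhibition of sample wells plus 3 SD, cut at about 35% in these data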;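 further: loss of TO-PRO-1 fluorescence as compound displaces dye from 1x1 AA loop RNA; 0% = DMSO only wells and 100% = 100 µM mitoxantrone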
dCAG dye counter: counter-screen for rCAG RNA binders: DNA CAG dye complex inhibitors. actives 94% (n = 4,300). shares compounds with rCAG RNA binder. d(CAG) DNA oligo TO-PRO-1 dye displacement, fluorescence. inhibition, % at 3 µM;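 active means inhibition above its plate's cutoff, the mean test-well inhibition plus 3 SD, cut at about 4.8% in these data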;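 further: 0% = DNA dye mix with DMSO and 100% = 100 µM mitoxantrone; hits displace the dye from DNA and so lower well fluorescence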
dCAG dye DR: counter-screen for rCAG binders: inhibitors of DNA CAG TO-PRO-1 complex | shares compounds with rCAG RNA binder | DNA CAG/GTC duplex TO-PRO-1 dye displacement fluorescence | IC50, µM | actives 20% (n = 250) | AID 686960; in the data active means IC50 below about 10 µM
* = called active by the depositor; . = no result given.

SMILES	NadD inh	FAS-TE inh	rCAG RNA binder	NR3A LBD binder	rCAG binder conf	dCAG dye counter	others
CC(C)c1ccc(NC(=O)C2Cc3c(-c4cccc(C(N)=O)c4)ccnc3O2)cc1 (configuration not stated)	8	11	5	.	.	.
O=C(Nc1cccc(F)c1)OCCCN1CCC2(CCC(c3ccccc3)CC2)C1 (configuration not stated)	.	.	1	.	.	.
O=C(NN=Cc1ccc(F)cc1)c1ccccc1NS(=O)(=O)c1cccs1	4	0	26	-4	.	.
COc1ccccc1N(Cc1ccccc1)S(=O)(=O)c1cc(C(=O)O)ccc1Cl	0	0	65*	3	47*	13*
O=C1N2CCc3ccccc3C2CS(=O)(=O)N1Cc1ccc(F)cc1 (configuration not stated)	.	.	0	.	.	.
CCCS(=O)(=O)c1c(S(=O)(=O)CCC)c2c(N)cccn2c1C(=O)c1ccc(F)cc1	12	18	45*	-8	21	10*
COc1ccc(-c2cc(=O)oc3cc(OC(C)C(=O)NC(Cc4c[nH]c5ccc(O)cc45)C(=O)O)ccc23)cc1 (configuration not stated)	-4	1	44*	0	43*	13*
O=C1C=C(N2CCCCC2)C2(CCCCC2)O1	1	-13	-3	-2	.	.
C=CCn1c(NC(=O)c2ccccc2Cl)c(C#N)c2nc3ccccc3nc21	3	17	69*	3	67*	29*
O=C(CN1C(=O)/C(=C2\SC(=S)N(CCS(=O)(=O)O)C2=O)c2ccccc21)Nc1cccc(Br)c1	51*	14	88*	12*	89*	65*
COC(=O)[C@]12C[C@H](CC(=O)N3CCN(C(=O)c4ccco4)CC3)C(=O)N(Cc3cccc4ccccc34)C1=C[C@H](C1CCCC1)O[C@@H]2C	.	.	10	.	.	.
O=C1NC(=S)N(C(=O)c2ccc(F)cc2)/C1=C/c1ccccc1	5	-9	36*	-2	65*	24*
COc1ccc(-c2csc(NC(=O)c3ccccc3F)c2C(=O)O)cc1	-7	-2	48*	4	32	6.1*
O=S(=O)(O)c1cc(O)c(N=Nc2ccc(O)cc2O)c2ccccc12	10	0	65*	13*	94*	67*
COc1ccc(NC(=S)Nc2ccc3cn[nH]c3c2)cc1	-5	-26	7	10	.	.
CC1CCc2c(sc(NC(=O)COC(=O)c3ccc(O)cc3)c2C#N)C1 (configuration not stated)	16	24	39*	3	37*	19*
Brc1ccc2ncnc(NCc3ccco3)c2c1	0	-3	2	-4	.	.
Cc1cccc(NC(=O)COc2ccc(/C=C\c3[nH]c(=O)[nH]c(=O)c3[N+](=O)[O-])cc2)c1	23	5	87*	10*	87*	66*
COc1cc(/C=N/NC(=O)c2ccccc2NS(=O)(=O)c2cccs2)ccc1O	3	-7	43*	0	32	9.4*
O=C(O)c1ccc(NC2=C/C(=N/S(=O)(=O)c3ccccc3)c3ccccc3C2=O)cc1	5	15	61*	5	38*	11*
CCOc1cc(/C=C2/SC(=S)N(Cc3ccccc3)C2=O)ccc1O	-7	20	37*	6	42*	24*
CN1C(=O)[C@@](O)(c2cccn2C)c2cc(Cl)ccc21	.	.	0	.	.	.
CN(C)CC(=O)N[C@@H]1C[C@@H]2O[C@@H](CO)CC[C@@H]2O[C@@H]1CCc1ccc(C#Cc2ccccc2)cc1	.	.	6	.	.	.
CCc1ccc(OCC(=O)Nc2nnc(-c3ccco3)s2)cc1	1	-5	52*	0	3	0
N#Cc1c(Cl)nc(N/N=C/c2ccccc2)c(Cl)c1Cl	-7	-10	45*	-1	6	3
SMILES	NadD inh	FAS-TE inh	rCAG RNA binder	NR3A LBD binder	rCAG binder conf	dCAG dye counter	others
Nc1nonc1C(=O)N/N=C/c1cc(Br)ccc1O	.	.	11	-13	.	.
Cc1cccc(NC(=O)C2CCN(c3ncccn3)CC2)c1C	.	.	-2	.	.	.
O=c1oc(-c2ccccc2NS(=O)(=O)c2ccc3ccccc3c2)nc2ccccc12	11	35	66*	-6	37*	12*
O=C(/C=C/c1cccs1)Nc1scc(-c2ccccc2)c1C(=O)O	14	0	37*	-13	36*	11*
O=C(NCCc1c[nH]c2ccccc12)OCc1cn(Cc2cc(F)cc(F)c2)nn1	.	.	0	.	.	.
CCOc1ccc(CCN2C(=S)N([C@@H](CC(C)C)CN3CCC[C@@H]3CN3C(=S)NC[C@@H]3CC(C)C)C[C@@H]2Cc2ccc(O)cc2)cc1	20	-93	14	.	.	.
O=C(Nc1cccnc1)c1ccc(N2CCOCC2)c([N+](=O)[O-])c1	-3	-2	0	1	.	.
Cc1cc(Br)cn2c(Cc3ccccc3C(F)(F)F)c(-c3ccco3)nc12	.	.	32	.	.	.
Cc1ccc(-c2nc3ncccn3c2NC(=O)c2ccc(F)cc2)cc1	.	.	5	.	.	.
O=C(NCc1ccco1)C1CC(c2ccccc2C(F)(F)F)=NO1 (configuration not stated)	7	-6	5	-1	.	.
CC(C)CNc1cccc2c1S(=O)(=O)N[C@@H](CC(C)C)CO2	.	.	-1	.	.	.
O=C(CSc1nc2[nH]c(=O)cc(O)c2s1)Nc1ccc(Cl)c(C(F)(F)F)c1	7	-4	41*	12*	31	11*
C/C(=N\NS(=O)(=O)c1ccc([N+](=O)[O-])cc1)c1ccc2c(c1)OCO2	-5	40	3	2	.	.
Cc1nn(-c2ccccc2)c2sc(-c3nnc(SCC(=O)O)o3)cc12	7	-4	46*	0	56*	15*
Cc1noc(NS(=O)(=O)c2ccc(NC(=O)c3cccc(S(=O)(=O)Nc4ccccc4F)c3)cc2)c1C	-1	-8	35*	-1	27	7.8*
O=C(O)c1cc(NN=Nc2cccc([N+](=O)[O-])c2)cc([N+](=O)[O-])c1	-2	12	31	4	.	.
Cc1ccc(OC(C)C(=O)Nc2ccncc2)cc1 (configuration not stated)	-2	-5	-1	0	.	.
CCNc1nc2[nH]c(=O)c3c(c2s1)OC(N)=C(C#N)C3c1ccc(C)cc1 (configuration not stated)	11	-23	53*	0	27	14*
Oc1ccc(-c2csc(Nc3ncccn3)n2)c(O)c1	-1	2	8	2	.	.
COc1ccc2nc(Nc3nc4cc5c(cc4s3)OCO5)sc2c1	25	1	44*	14*	32	20*
COC(=O)[C@]12C[C@H](CC(=O)N3CCCC3)C(=O)N(Cc3ccc(Cl)cc3Cl)C1=C[C@H](C1CCCC1)O[C@@H]2C	.	.	7	.	.	.
